Here are results for 69 compounds from the antibiotic and cytotoxicity screens of Wong et al. (2023).

SMILES strings stand for the structures. Among all 39,000 compounds or so, about 3,300 (8.5%) were called active. Many of the other results were omitted from the sample, so actives are more common in it than they were.

This assay relates to HepG2. Briefly: cytotoxicity call (relative viability < 0.9). Conditions: 10 µM.
With `COc1ccccc1CNC(=O)C[C@H]1C[C@@H]2c3cc(NS(=O)(=O)c4ccc(F)cc4)ccc3O[C@@H]2[C@@H](CO)O1`, the cytotoxicity call is “inactive”.

Turning to `Cn1cc(C[C@@H](N)C(=O)O)c2ccccc21`, the cytotoxicity call is “inactive”.

With `O=C(C[C@@H]1CC[C@@H]2[C@H](COC[C@@H](O)CN2C(=O)Nc2ccc(Cl)c(Cl)c2)O1)NCc1ccc(Cl)c(Cl)c1`, the cytotoxicity call is “inactive”.

Regarding `COc1ccc(NC(=O)Nc2ccc3c(c2)C(=O)N([C@H](C)CO)C[C@H](C)[C@@H](CN(C)CC2CCCCC2)OCCCC[C@@H](C)O3)cc1`, the cytotoxicity call is “inactive”.

Regarding `Clc1ccc(CSc2nc3ccccc3s2)cc1`, the cytotoxicity call is “inactive”.

With `C[C@H](CO)N1C[C@H](C)[C@@H](CN(C)CC2CCCCC2)OCCCC[C@H](C)Oc2ccc(NC(=O)Nc3ccc4c(c3)OCO4)cc2C1=O`, the cytotoxicity call is “inactive”.

Regarding `C[C@@H]1CN([C@H](C)CO)C(=O)c2cc(NC(=O)NC3CCCCC3)ccc2O[C@@H]1CN(C)S(C)(=O)=O`, the cytotoxicity call is “inactive”.

With `C[C@H](CO)N1C[C@H](C)[C@H](CN(C)S(=O)(=O)c2ccc3c(c2)OCCCO3)OCc2cn(nn2)CCCC1=O`, the cytotoxicity call was “inactive”.

Turning to `C[C@H](CO)N1C[C@H](C)[C@H](CN(C)Cc2ccccc2)Oc2ccc(NC(=O)Nc3ccc(C(F)(F)F)cc3)cc2C1=O`, the cytotoxicity call was “active”.

For the compound `C[C@@H]1CCCCO[C@@H](CN(C)Cc2ccc(Cl)c(Cl)c2)[C@@H](C)CN([C@@H](C)CO)C(=O)c2cc(NC(=O)NC3CCCCC3)ccc2O1`, the cytotoxicity call is “active”.

As for `C[C@@H]1CN([C@@H](C)CO)C(=O)c2cc(NC(=O)c3ccccc3)ccc2O[C@@H](C)CCCCO[C@@H]1CN(C)S(=O)(=O)c1cccs1`, the cytotoxicity call is “inactive”.

`C[C@H](CO)N1C[C@H](C)[C@@H](CN(C)Cc2ccc(C(F)(F)F)cc2)OCCCC[C@H](C)Oc2ccc(NS(=O)(=O)c3ccc(Cl)cc3)cc2C1=O`: the cytotoxicity call is “inactive”.

Consider `COc1ccc(S(=O)(=O)N(C)C[C@H]2OCCCC[C@H](C)Oc3ccc(NS(=O)(=O)c4ccc(Cl)cc4)cc3C(=O)N([C@H](C)CO)C[C@@H]2C)cc1`, for which the cytotoxicity call is “active”.

Take `CC(C)=CCC/C(C)=C/CO`: the cytotoxicity call is “inactive”.

In the case of `COc1ccc(NC(=O)N(C)C[C@H]2OCCCC[C@H](C)Oc3ccc(NC(=O)Nc4ccccc4)cc3C(=O)N([C@H](C)CO)C[C@@H]2C)cc1`, the cytotoxicity call is “inactive”.

As for `COc1ccc(S(=O)(=O)N2C[C@@H](O)COC[C@H]3O[C@H](CC(=O)N[C@@H]4CCN(Cc5ccccc5)C4)CC[C@@H]32)cc1`, the cytotoxicity call is “inactive”.

For `CCCN(C)C[C@@H]1OCCCC[C@H](C)Oc2ccc(NC(=O)Nc3ccc(F)cc3)cc2C(=O)N([C@@H](C)CO)C[C@@H]1C`, the cytotoxicity call is “inactive”.

Turning to `CN(C)S(=O)(=O)N1CCN(CC(=O)Nc2ccc(Br)cc2)CC1`, the cytotoxicity call was “inactive”.

Turning to `NCCc1nc(-c2ccccc2)cs1`, the cytotoxicity call was “inactive”.

`C[C@@H]1CCCCO[C@@H](CN(C)S(=O)(=O)c2ccc(F)cc2)[C@H](C)CN([C@@H](C)CO)C(=O)c2cc(NC(=O)Cc3ccccc3)ccc2O1`: the cytotoxicity call was “inactive”.

Consider `NNC(=O)CNc1ccc2c(c1)OCO2`, for which the cytotoxicity call was “inactive”.

Consider `Cc1ccc(S(=O)(=O)Nc2ccc3c(c2)C(=O)N([C@H](C)CO)C[C@@H](C)[C@H](CN(C)S(=O)(=O)c2ccc(Cl)cc2)OCCCC[C@@H](C)O3)cc1`, for which the cytotoxicity call is “active”.

As to `C=CCCC(=O)N(C)[C@H](C)[C@@H](OC(=O)[C@@H]1[C@@H]2C=C[C@]3(O2)[C@H](CN(CC=C)Cc2ccccc2)N(C(C)(C)C)C(=O)[C@@H]13)c1ccccc1`, the cytotoxicity call was “inactive”.

With `COc1ccc(S(=O)(=O)N(C)C[C@H]2Oc3c(NS(=O)(=O)c4ccc(C)cc4)cccc3C(=O)N([C@H](C)CO)C[C@H]2C)cc1`, the cytotoxicity call was “inactive”.

As to `COc1ccc(C#Cc2ccc3c(c2)[C@]2(C(=O)N3)[C@H](C(N)=O)[C@H]3C(=O)O[C@H](c4ccccc4)[C@H](c4ccccc4)N3[C@@H]2c2ccccc2OCCO)cc1`, the cytotoxicity call was “active”.

Regarding `COc1ccccc1Nc1nc(-c2ccc(Cl)cc2)cs1`, the cytotoxicity call was “inactive”.

On to `Cc1c(C)c2c(c(C)c1OC(=O)CCC(=O)O)CC[C@@](C)(CCC[C@H](C)CCC[C@H](C)CCCC(C)C)O2`, for which the cytotoxicity call is “inactive”.

For the compound `COc1ccc(CN(C)C[C@@H]2Oc3ccc(NC(=O)Nc4ccc(C(F)(F)F)cc4)cc3CC(=O)N([C@H](C)CO)C[C@H]2C)cc1`, the cytotoxicity call was “inactive”.

Take `COc1ccc(NC(=O)Nc2cccc3c2O[C@@H](CN(C)Cc2ccc(Oc4ccccc4)cc2)[C@@H](C)CN([C@@H](C)CO)C3=O)cc1`: the cytotoxicity call is “active”.

Take `CC(C)NC(=O)Nc1ccc2c(c1)CC(=O)N([C@@H](C)CO)C[C@H](C)[C@@H](CN(C)Cc1ccc3c(c1)OCO3)O2`: the cytotoxicity call is “inactive”.

For `O=C(O)CNc1ncccc1O`, the cytotoxicity call was “inactive”.

`C[C@@H]1CN([C@H](C)CO)S(=O)(=O)c2ccc(C#CC(C)(C)O)cc2O[C@@H]1CN(C)Cc1ccc(F)cc1`: the cytotoxicity call is “inactive”.

For `Cc1noc(C)c1S(=O)(=O)Nc1ccc2c(c1)C(=O)N([C@@H](C)CO)C[C@H](C)[C@@H](CN(C)Cc1ccc(Cl)c(Cl)c1)OCCCC[C@H](C)O2`, the cytotoxicity call is “inactive”.

For the compound `COc1ccc(S(=O)(=O)N(C)C[C@@H]2Oc3ncc(C#Cc4ccccc4)cc3C(=O)N([C@H](C)CO)C[C@@H]2C)cc1`, the cytotoxicity call is “inactive”.

With `CC(C)NC(=O)Nc1ccc2c(c1)CC(=O)N([C@@H](C)CO)C[C@@H](C)[C@H](CN(C)S(=O)(=O)c1ccc(Cl)cc1)O2`, the cytotoxicity call was “inactive”.

As for `C[C@@H]1CN([C@@H](C)CO)C(=O)c2cc(NC(=O)Nc3ccccc3)ccc2O[C@@H](C)CCCCO[C@H]1CN(C)S(=O)(=O)c1ccc(Cl)cc1`, the cytotoxicity call is “active”.

In the case of `C[C@@H]1CN([C@H](C)CO)S(=O)(=O)c2ccc(C3=CCCCC3)cc2O[C@H]1CN(C)Cc1cncnc1`, the cytotoxicity call is “inactive”.

As to `O=C(CCCCCCC(=O)Nc1ccc([C@H]2O[C@@H](CSc3nc(-c4ccccc4)c(-c4ccccc4)o3)C[C@H](c3ccc([N+](=O)[O-])cc3)O2)cc1)NO`, the cytotoxicity call is “active”.

As for `O=C(C1CCC1)N1CCOCC1`, the cytotoxicity call is “inactive”.

In the case of `C[C@@H]1CN([C@H](C)CO)C(=O)c2cc(NC(=O)Nc3ccc(C(F)(F)F)cc3)ccc2O[C@H]1CN(C)Cc1ccncc1`, the cytotoxicity call is “inactive”.

`O=C1CN(S(=O)(=O)Cc2ccccc2)C[C@H]2[C@@H](c3ccc(C#Cc4ccc(F)cc4)cc3)[C@H](CO)N12`: the cytotoxicity call is “inactive”.

In the case of `COc1ccc(CN(C)C[C@H]2Oc3c(NC(=O)Nc4cccc5ccccc45)cccc3C(=O)N([C@H](C)CO)C[C@H]2C)cc1`, the cytotoxicity call is “inactive”.

In the case of `COC(=O)[C@@H](Cc1ccc(-n2cc(COc3ccccc3/C=C(C)/C=C/C(=O)NO)nn2)cc1)N1CC2=C[C@H](C3CC3)n3c(=O)n(C)c(=O)n3[C@@H]2[C@H]1[C@H](O)Cc1ccccc1`, the cytotoxicity call was “inactive”.

`COC(=O)[C@@H](Cc1ccccc1)N[C@H](/C=C/C1CC1)[C@@H](O)CCn1cc(-c2cccc(/C=C/C(=O)NO)c2)nn1`: the cytotoxicity call was “inactive”.

Regarding `C[C@@H]1CN([C@H](C)CO)C(=O)c2cc(NC(=O)CCC(F)(F)F)ccc2O[C@@H](C)CCCCO[C@@H]1CN(C)Cc1ccc(Cl)c(Cl)c1`, the cytotoxicity call is “active”.

Turning to `COc1ccc(S(=O)(=O)N(C)C[C@H]2Oc3ccc(NS(=O)(=O)c4ccccc4)cc3C(=O)N([C@H](C)CO)C[C@@H]2C)cc1`, the cytotoxicity call is “inactive”.

For the compound `C[C@@H]1CN([C@@H](C)CO)C(=O)Cc2cc(NS(=O)(=O)c3ccc(F)cc3)ccc2O[C@@H]1CN(C)S(=O)(=O)c1ccc(F)cc1`, the cytotoxicity call is “inactive”.

Consider `Cc1noc(C)c1S(=O)(=O)Nc1ccc2c(c1)CC(=O)N([C@H](C)CO)C[C@@H](C)[C@H](CN(C)Cc1ccc3c(c1)OCO3)O2`, for which the cytotoxicity call is “inactive”.

As for `CSc1ncc(C(=O)NN)n1C`, the cytotoxicity call was “inactive”.

As for `C[C@@H]1CCCCO[C@H](CN(C)Cc2ccc(C(=O)O)cc2)[C@H](C)CN([C@H](C)CO)C(=O)c2cc(NC(=O)Nc3cccc4ccccc34)ccc2O1`, the cytotoxicity call was “inactive”.

On to `COc1cc(O)c2c(=O)cc(C)oc2c1CC=C(C)C`, for which the cytotoxicity call was “inactive”.

For the compound `C[C@H](CO)N1C[C@H](C)[C@H](CN(C)S(=O)(=O)c2ccc(Cl)cc2)Oc2c(NC(=O)c3cnccn3)cccc2C1=O`, the cytotoxicity call is “inactive”.

As for `CCC(=O)N[C@H]1CC[C@@H](CC(=O)OC)O[C@H]1CO`, the cytotoxicity call was “inactive”.

Turning to `C[C@@H]1CN([C@H](C)CO)C(=O)c2cc(NC(=O)Nc3ccccc3)ccc2O[C@@H](C)CCCCO[C@H]1CN(C)Cc1ccc(Cl)c(Cl)c1`, the cytotoxicity call is “active”.

Consider `Cc1ccc(S(=O)(=O)Nc2ccc3c(c2)CC(=O)N([C@H](C)CO)C[C@H](C)[C@@H](CN(C)Cc2ccc(Oc4ccccc4)cc2)O3)cc1`, for which the cytotoxicity call was “inactive”.

In the case of `CCO[C@H]1OC(C(N)=O)=C[C@@H](C)[C@@H]1CCCO`, the cytotoxicity call is “inactive”.

Turning to `C[C@@H]1CN([C@@H](C)CO)C(=O)Cc2cc(NC(=O)NC3CCCCC3)ccc2O[C@H]1CN(C)Cc1ccc(-c2ccccc2)cc1`, the cytotoxicity call was “inactive”.

On to `Cc1ccc(S(=O)(=O)Nc2ccc3c(c2)C(=O)N([C@@H](C)CO)C[C@H](C)[C@@H](CN(C)S(C)(=O)=O)OCCCC[C@@H](C)O3)cc1`, for which the cytotoxicity call was “inactive”.

On to `COc1ccc(S(=O)(=O)N(C)C[C@@H]2OCCCC[C@@H](C)Oc3ccc(NC(=O)CCC(F)(F)F)cc3C(=O)N([C@H](C)CO)C[C@H]2C)cc1`, for which the cytotoxicity call was “inactive”.

Turning to `O=C(C[C@@H]1C=C[C@H](NC(=O)c2ccc(F)cc2)[C@H](CO)O1)NCc1ccncn1`, the cytotoxicity call is “inactive”.

As to `CN1C(=O)c2cc(NC(=O)C3CCCC3)ccc2OC[C@H]2O[C@@H](CC(=O)NCCc3ccncc3)CC[C@H]21`, the cytotoxicity call was “inactive”.

In the case of `C[C@@H]1CN([C@@H](C)CO)C(=O)c2cccc(NC(=O)Nc3cccc4ccccc34)c2O[C@H]1CN(C)C(=O)Nc1ccc(C(F)(F)F)cc1`, the cytotoxicity call was “active”.

For `C[C@H]1CN([C@@H](C)CO)C(=O)c2cc(NC(=O)Nc3ccc4c(c3)OCO4)ccc2O[C@@H]1CN(C)Cc1ccc(C(F)(F)F)cc1`, the cytotoxicity call was “inactive”.

On to `Fc1ccc(Nc2ncnc3sc(-c4ccccc4)cc23)cc1`, for which the cytotoxicity call was “inactive”.

In the case of `C[C@@H]1CN([C@H](C)CO)C(=O)Cc2cc(NS(=O)(=O)c3ccccc3)ccc2O[C@H]1CN(C)Cc1ccc(Cl)c(Cl)c1`, the cytotoxicity call is “active”.

On to `C[C@@H]1CCCCO[C@@H](CN(C)Cc2ccc3c(c2)OCO3)[C@H](C)CN([C@H](C)CO)C(=O)c2cc(NC(=O)Nc3ccc(F)cc3)ccc2O1`, for which the cytotoxicity call is “active”.

Turning to `C[C@@H]1CCCCO[C@H](CN(C)S(=O)(=O)c2ccccc2)[C@H](C)CN([C@@H](C)CO)C(=O)c2cc(NS(=O)(=O)c3ccc(Cl)cc3)ccc2O1`, the cytotoxicity call was “inactive”.

On to `COc1ccc(C2=N[C@@H](c3ccc(Cl)cc3)[C@@H](c3ccc(Cl)cc3)N2C(=O)N2CCNC(=O)C2)c(OC(C)C)c1`, for which the cytotoxicity call is “active”.

For `COc1ccc(NC(=O)N(C)C[C@@H]2OCCCC[C@H](C)Oc3ccc(NS(=O)(=O)c4ccccc4)cc3C(=O)N([C@@H](C)CO)C[C@@H]2C)cc1`, the cytotoxicity call is “inactive”.
